Assay results published in PMC7862700, “An all-to-all approach to the identification of sequence-specific readers for epigenetic DNA modifications on cytosine”.

Key:
Test in all cases: DAPPL (digital affinity profiling via proximity ligation, sequencing); 10 mM Tris-HCl pH 7.5, 50 mM NaCl, 1 mM DTT, 4% glycerol, room temperature, 30 min; GST-TFs on glutathione beads, 16-mer random dsDNA library, 0.1% formaldehyde crosslink after washing; high values mean tight binding
Conditions in all cases: protein: recombinant; tags: N-terminal GST; dsDNA, one strand shown
FLI1 = target: T1, FLI1 (Homo sapiens, UniProt Q01543 1-452)
T1 sequence: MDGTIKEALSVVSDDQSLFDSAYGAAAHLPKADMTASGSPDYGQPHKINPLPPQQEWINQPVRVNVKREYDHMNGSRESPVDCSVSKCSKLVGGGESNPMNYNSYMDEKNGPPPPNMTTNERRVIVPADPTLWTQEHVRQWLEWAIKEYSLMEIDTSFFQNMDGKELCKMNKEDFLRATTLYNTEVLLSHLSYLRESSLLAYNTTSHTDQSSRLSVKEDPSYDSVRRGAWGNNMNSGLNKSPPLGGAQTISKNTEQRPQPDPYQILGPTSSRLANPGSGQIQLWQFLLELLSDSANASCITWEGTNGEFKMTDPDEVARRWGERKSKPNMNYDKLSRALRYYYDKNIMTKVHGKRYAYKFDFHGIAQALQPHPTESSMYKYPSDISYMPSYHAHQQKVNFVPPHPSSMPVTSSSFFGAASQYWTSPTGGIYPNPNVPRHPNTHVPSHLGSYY
Outline: (§1)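 Pools were built from human transcription factors expressed in yeast as GST fusions, captured on glutathione beads and DNA-barcoded, along with a tag-only sample. Incubation with 200 nmole of a 16-mer random double-stranded DNA library lasted 30 min at room temperature in Tris/NaCl/DTT/glycerol buffer, and was followed by washing, 0.1% formaldehyde crosslinking, proximity ligation, PCR amplification and Illumina NextSeq500 sequencing. Binding signal is the quotient of each hexamer's read frequency for a factor and its frequency for the tag-only sample.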

ELK1 = target: T2, ELK1 (Homo sapiens, UniProt P19419 1-428)
T2 sequence: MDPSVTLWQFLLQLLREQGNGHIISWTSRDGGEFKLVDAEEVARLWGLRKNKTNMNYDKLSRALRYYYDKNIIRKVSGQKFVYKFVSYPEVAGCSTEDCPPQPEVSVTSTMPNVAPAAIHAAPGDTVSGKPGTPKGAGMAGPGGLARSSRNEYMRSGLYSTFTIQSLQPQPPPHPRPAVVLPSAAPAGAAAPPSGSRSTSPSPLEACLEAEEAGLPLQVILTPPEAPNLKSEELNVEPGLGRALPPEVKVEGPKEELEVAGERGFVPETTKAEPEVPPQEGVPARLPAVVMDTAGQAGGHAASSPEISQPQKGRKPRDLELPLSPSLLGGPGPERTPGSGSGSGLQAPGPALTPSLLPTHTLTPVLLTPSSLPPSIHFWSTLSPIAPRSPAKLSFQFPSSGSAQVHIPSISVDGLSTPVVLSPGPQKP
Outline: as §1

ELF1 = ELF1 (Homo sapiens, UniProt P32519 1-619)
Sequence of ELF1 (P32519 whole entry): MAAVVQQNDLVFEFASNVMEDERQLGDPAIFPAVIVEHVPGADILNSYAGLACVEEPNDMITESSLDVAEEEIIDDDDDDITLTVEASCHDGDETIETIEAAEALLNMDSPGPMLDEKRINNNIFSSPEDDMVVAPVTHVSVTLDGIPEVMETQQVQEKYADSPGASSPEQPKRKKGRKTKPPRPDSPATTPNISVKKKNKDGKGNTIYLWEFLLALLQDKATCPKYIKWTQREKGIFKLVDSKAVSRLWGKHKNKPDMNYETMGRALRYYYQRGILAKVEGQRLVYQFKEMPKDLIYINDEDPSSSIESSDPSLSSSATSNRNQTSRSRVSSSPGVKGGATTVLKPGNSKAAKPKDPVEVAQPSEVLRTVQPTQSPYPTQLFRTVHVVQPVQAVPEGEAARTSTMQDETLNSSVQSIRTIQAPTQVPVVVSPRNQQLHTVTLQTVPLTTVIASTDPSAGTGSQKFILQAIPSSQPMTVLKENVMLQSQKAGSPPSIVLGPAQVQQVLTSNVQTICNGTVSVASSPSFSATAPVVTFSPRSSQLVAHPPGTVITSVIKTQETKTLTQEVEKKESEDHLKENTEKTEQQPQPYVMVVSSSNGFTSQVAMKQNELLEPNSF
Outline: as §1

EHF = target: T3, EHF (Homo sapiens, UniProt Q9NZC4 1-300)
T3 sequence: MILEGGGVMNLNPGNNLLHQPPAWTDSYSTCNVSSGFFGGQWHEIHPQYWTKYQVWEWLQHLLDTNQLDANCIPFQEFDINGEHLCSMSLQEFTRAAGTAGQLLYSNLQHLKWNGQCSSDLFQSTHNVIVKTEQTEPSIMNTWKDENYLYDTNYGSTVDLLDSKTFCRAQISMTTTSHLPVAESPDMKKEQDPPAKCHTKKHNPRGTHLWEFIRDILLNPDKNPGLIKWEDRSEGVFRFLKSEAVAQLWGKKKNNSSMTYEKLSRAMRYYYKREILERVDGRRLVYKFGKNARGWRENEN
Outline: as §1

SPI1 = SPI1 (Homo sapiens, UniProt P17947 1-270)
Outline: as §1

SPIB = SPIB (Homo sapiens, UniProt Q01892 1-262)
Sequence of SPIB (Q01892 whole entry): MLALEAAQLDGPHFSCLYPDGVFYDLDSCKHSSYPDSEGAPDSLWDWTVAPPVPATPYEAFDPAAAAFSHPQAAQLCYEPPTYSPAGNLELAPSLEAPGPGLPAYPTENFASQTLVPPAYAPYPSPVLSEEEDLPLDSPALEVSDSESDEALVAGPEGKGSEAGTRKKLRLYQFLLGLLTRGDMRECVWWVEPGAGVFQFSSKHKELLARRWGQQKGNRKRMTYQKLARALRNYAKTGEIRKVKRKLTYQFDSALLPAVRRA
Outline: as §1

ETV5 = ETV5 (Homo sapiens, UniProt P41161 1-510)
Sequence of ETV5 (P41161 whole entry): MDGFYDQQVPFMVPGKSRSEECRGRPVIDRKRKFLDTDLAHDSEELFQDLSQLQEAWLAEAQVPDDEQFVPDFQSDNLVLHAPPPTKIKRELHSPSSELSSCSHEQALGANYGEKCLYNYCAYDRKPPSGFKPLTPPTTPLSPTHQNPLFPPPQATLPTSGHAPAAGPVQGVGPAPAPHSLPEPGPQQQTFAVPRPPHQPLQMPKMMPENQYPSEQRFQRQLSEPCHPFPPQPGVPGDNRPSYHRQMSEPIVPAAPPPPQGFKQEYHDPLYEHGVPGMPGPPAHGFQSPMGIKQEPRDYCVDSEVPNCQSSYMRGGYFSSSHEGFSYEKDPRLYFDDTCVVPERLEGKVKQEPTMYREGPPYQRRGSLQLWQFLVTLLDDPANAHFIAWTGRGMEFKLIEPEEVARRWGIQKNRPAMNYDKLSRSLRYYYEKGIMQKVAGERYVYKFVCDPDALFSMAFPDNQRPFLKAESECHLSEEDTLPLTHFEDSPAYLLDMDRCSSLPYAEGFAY
Outline: as §1

ETV2 = target: T4, ETV2 (Homo sapiens, UniProt O00321 1-342)
T4 sequence: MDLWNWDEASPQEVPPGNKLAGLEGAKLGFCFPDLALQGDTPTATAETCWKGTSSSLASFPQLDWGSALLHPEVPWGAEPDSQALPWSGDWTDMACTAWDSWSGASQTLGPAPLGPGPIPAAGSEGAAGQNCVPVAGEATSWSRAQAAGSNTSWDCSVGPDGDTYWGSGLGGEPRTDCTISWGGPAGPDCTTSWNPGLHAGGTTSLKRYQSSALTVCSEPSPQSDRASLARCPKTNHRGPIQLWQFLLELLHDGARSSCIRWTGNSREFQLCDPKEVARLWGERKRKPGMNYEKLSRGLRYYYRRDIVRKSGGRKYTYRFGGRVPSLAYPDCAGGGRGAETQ
Outline: as §1

ETV1 = ETV1 (Homo sapiens, UniProt P50549 1-477)
Sequence of ETV1 (P50549 whole entry): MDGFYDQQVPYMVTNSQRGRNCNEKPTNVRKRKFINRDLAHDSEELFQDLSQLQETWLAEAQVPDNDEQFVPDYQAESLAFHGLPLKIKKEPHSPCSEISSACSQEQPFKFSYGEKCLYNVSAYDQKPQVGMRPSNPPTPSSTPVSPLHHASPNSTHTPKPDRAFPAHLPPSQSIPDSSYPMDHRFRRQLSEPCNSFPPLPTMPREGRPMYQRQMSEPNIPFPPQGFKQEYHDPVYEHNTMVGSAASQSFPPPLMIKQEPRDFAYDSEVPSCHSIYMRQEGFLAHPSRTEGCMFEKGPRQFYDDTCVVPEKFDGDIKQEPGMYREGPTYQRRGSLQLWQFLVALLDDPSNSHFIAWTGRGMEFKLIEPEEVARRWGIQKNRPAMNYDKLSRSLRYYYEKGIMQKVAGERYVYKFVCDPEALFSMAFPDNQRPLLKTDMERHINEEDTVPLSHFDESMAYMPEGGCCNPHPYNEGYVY
Outline: as §1

ETV7 = target: T5, ETV7 (Homo sapiens, UniProt Q9Y603 1-341)
T5 sequence: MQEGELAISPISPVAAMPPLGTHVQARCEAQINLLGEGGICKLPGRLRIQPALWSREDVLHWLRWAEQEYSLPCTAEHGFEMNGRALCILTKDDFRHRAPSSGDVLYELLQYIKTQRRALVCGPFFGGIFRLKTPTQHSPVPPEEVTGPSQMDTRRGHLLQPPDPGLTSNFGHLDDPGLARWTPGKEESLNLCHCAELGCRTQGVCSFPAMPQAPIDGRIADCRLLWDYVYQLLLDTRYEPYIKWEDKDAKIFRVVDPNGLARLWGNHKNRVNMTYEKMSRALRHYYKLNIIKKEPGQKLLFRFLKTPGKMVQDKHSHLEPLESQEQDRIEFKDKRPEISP
Outline: as §1

ETV6 = ETV6 (Homo sapiens, UniProt P41212 1-452)
Sequence of ETV6 (P41212 whole entry): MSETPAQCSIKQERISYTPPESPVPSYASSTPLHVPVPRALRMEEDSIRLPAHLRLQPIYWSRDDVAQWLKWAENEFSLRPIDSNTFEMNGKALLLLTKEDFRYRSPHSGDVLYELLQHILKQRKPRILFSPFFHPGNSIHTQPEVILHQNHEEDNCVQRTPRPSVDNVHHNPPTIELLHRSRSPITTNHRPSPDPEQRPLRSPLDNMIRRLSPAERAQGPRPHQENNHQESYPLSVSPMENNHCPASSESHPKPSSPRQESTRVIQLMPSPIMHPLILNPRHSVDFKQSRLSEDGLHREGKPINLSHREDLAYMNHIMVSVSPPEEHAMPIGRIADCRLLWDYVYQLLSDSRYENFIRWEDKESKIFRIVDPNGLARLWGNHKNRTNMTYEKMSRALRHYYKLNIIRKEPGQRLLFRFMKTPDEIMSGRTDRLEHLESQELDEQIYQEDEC
Outline: as §1

ERG = target: T6, ERG (Homo sapiens, UniProt P11308 1-479)
T6 sequence: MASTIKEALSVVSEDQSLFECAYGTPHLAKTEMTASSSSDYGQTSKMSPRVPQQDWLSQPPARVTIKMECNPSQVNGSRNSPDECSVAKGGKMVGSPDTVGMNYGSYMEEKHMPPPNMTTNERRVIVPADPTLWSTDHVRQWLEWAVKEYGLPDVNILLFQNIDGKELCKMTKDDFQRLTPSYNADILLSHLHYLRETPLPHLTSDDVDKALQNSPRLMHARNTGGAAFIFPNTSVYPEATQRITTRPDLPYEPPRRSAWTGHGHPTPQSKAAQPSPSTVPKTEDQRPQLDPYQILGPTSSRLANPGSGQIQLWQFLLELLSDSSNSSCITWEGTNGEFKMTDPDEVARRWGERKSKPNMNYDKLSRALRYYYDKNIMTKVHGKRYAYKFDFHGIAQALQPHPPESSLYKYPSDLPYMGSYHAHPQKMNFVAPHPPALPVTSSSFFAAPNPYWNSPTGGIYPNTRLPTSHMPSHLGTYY
Outline: as §1

ERF = target: T7, ERF (Homo sapiens, UniProt P50548 1-548)
T7 sequence: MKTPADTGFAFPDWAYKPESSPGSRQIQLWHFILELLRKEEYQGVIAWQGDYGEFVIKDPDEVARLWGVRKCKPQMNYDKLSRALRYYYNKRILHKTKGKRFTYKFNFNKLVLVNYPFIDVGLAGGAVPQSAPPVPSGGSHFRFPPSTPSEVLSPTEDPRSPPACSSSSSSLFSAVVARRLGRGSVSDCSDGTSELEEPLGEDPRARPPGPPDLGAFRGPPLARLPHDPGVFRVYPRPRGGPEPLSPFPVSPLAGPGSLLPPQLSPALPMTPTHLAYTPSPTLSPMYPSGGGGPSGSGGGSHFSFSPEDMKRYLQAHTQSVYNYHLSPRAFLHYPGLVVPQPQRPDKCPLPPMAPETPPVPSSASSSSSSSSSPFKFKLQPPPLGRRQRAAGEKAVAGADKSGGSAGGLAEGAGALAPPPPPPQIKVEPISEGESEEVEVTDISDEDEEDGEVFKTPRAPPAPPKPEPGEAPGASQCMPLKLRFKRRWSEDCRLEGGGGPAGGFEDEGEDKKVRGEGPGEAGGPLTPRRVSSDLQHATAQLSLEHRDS
Outline: as §1

ETV3 = target: T8, ETV3 (Homo sapiens, UniProt P41162-2 1-143)
T8 sequence: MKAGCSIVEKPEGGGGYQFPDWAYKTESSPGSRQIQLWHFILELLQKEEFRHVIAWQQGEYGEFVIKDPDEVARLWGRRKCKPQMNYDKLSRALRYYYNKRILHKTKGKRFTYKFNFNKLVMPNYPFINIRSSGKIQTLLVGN
Outline: as §1

ACGGTT
binding signal (FLI1): 1.07 fold enrichment (6-mer frequency, TF over GST control) | binding signal (ELK1): 1.02 fold enrichment (6-mer frequency, TF over GST control) | binding signal (ELF1): 1.03 fold enrichment (6-mer frequency, TF over GST control) | binding signal (EHF): 1.04 fold enrichment (6-mer frequency, TF over GST control) | binding signal (SPI1): 1.02 fold enrichment (6-mer frequency, TF over GST control) | binding signal (SPIB): 1.02 fold enrichment (6-mer frequency, TF over GST control) | binding signal (ETV5): 1 fold enrichment (6-mer frequency, TF over GST control) | binding signal (ETV2): 1.16 fold enrichment (6-mer frequency, TF over GST control) | binding signal (ETV1): 1.08 fold enrichment (6-mer frequency, TF over GST control) | binding signal (ETV7): 1.04 fold enrichment (6-mer frequency, TF over GST control) | binding signal (ETV6): 1.01 fold enrichment (6-mer frequency, TF over GST control)

AGTAAC
binding signal (FLI1): 1.02 fold enrichment (6-mer frequency, TF over GST control) | binding signal (ERG): 1.02 fold enrichment (6-mer frequency, TF over GST control) | binding signal (EHF): 1 fold enrichment (6-mer frequency, TF over GST control) | binding signal (SPI1): 1.07 fold enrichment (6-mer frequency, TF over GST control) | binding signal (SPIB): 1 fold enrichment (6-mer frequency, TF over GST control) | binding signal (ETV5): 1.03 fold enrichment (6-mer frequency, TF over GST control) | binding signal (ETV2): 1.05 fold enrichment (6-mer frequency, TF over GST control) | binding signal (ERF): 1.01 fold enrichment (6-mer frequency, TF over GST control) | binding signal (ETV3): 1.09 fold enrichment (6-mer frequency, TF over GST control) | binding signal (ETV6): 1.09 fold enrichment (6-mer frequency, TF over GST control)
